# Screening data as filed in PubChem BioAssay.
# Epigenetic derep = regulators of epigenetic silencing causing reporter derepression in mouse cells | murine LDR cells, GFP reporter derepression, 30 h | Potency, µM (series often up to 53.9 µM), inactives show at the top dose GFP activation, usual class: activators | 280,000 compounds, 0.2% hits | AID 1865; also: % of control where 0% means no effect; nearly all actives have a fitted effect of over 60% in size
#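 Murine LDR cells bearing a silenced CMV-driven GFP reporter were exposed to compound for 30 h at 37 C. After PBS washes, GFP-positive cells (20-120 um objects) counted by laser-scanning microplate cytometry.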
# HTT aggregate = inhibitors of mutant huntingtin aggregate formation in PC12 cells; PC12 HttQ103-GFP aggregates, Acumen cytometry, 40 h; Potency, µM (titrated, usually from 46.1 µM), inactives show top-dose activity change, negative = inhibition, usual class: inhibitors; 220,000 compounds, 1.1% hits; AID 1688; also: % is scaled to controls: 0 for no effect and ±100 for the full control effect; nearly all actives have a fitted effect of over 60% in size
#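 Quantitative HTS on tebufenozide-induced (100 nM) PC12 cells stably expressing polyQ103 Huntingtin exon 1–GFP. Reduction of bright GFP aggregates, detected by laser scanning cytometry after lysis, identified actives across the titration.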
# HTT ATP protect = cytoprotection in Huntington HTT-Q103 PC12 cell model. AID 1471. PC12 HTT-Q103 induced, cytoprotection, ATP luminescence, 40 h. Potency, µM (series often up to 56.4 µM), without a hit: cytoprotection (ATP increase), most hits filed as activators. 230,000 compounds, 0.14% hits; also: % of control where 0% means no effect; nearly all actives have a fitted effect of over 45% in size
#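 Quantitative HTS on tebufenozide-induced (100 nM) PC12 cells expressing HTTQ103 exon 1–GFP; compounds tested as a concentration series; survival measured via cellular ATP.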
# NPSR antagonist = blocks cAMP signaling of the human neuropeptide S receptor. Q6W5P4. AID 1461. CHO-NPSR cells, cAMP TR-FRET, antagonist mode. 220,000 compounds, 1% hits. Potency, µM (highest dose often 38.3 µM), for inactives: at the highest dose activity change, negative = inhibition, hits mostly inhibitors; also: % is scaled to controls: 0 for no effect and ±100 for the full control effect; nearly all actives have a fitted effect of over 50% in size
# Target sequence (Q6W5P4 whole entry, looked up): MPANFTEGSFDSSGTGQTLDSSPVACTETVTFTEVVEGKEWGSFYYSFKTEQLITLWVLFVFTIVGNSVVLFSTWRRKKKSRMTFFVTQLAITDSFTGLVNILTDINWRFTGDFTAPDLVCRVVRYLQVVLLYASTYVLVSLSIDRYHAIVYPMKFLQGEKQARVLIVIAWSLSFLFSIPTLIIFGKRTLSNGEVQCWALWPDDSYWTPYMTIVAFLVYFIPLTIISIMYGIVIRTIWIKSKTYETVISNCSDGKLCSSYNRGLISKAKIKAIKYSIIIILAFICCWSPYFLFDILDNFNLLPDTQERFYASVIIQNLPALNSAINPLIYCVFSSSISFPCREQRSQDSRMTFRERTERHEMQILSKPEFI
# LMNA splice mod = changes lamin A minigene splicing in HeLa cells | 200,000 compounds, 0.01% hits | HeLa LMNA splicing GFP/RFP minigene ratio, 48 h | Potency, µM (doses to about 46.1 µM), for the others: top-dose ratio change, negative = inhibition, actives largely listed as inhibitors; active = well fitted inhibition curve with a large enough effect in the signal ratio, with a control signal flat, not every such curve was filed as active; inconclusive = small, poorly fitted or top-dose-only effect, or effect the other way, or a change in a side signal; the % refers to the signal ratio; also: % is scaled to controls: 0 for no effect and ±100 for the full control effect
#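 S3 HeLa stable clones carrying a lamin A-EGFP splicing minigene plus DsRed2 were seeded at 600 cells/well in Opti-MEM with 2% FBS, pin-dosed and incubated 48 h at 37°C. Acumen cytometry (488 nm) gave the GFP/RFP total-intensity ratio.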
# Numbers without * were called inactive; ? = inconclusive; . = no result shown; ! = not confirmed by another sample; [ ] = dose if it differs, or a comment. Only some compounds are listed: those with a hit (about 1.5% of all), similar ones and a draw of the others. Unless noted, calls follow the shape of the dose curve; as a rule, active = well fitted curve in the direction sought with a large enough effect; inconclusive = small, poorly fitted or top-dose-only effect, or another doubt; inactive = no such curve, though single readings can be large; an effect the other way counts as inactive or inconclusive. Potency is read from the fitted curve at half-maximal effect.
SMILES,Epigenetic derep,HTT aggregate,HTT ATP protect,NPSR antagonist,LMNA splice mod
O=c1c2cc3c(cc2n(Cc2ccccc2)c(=O)n1Cc1nc(-c2ccccc2)no1)OCO3,-0.5%,.,.,.,.
CCCNC(=O)c1cc(-c2ccco2)on1,-1.0%,7.0%,1.58µM*,-7.3%[46.1 µM],?
CCOc1cc(/C=N/Nc2nc(N3CCCC3)nc(N3CCCC3)n2)ccc1O,-1.0%,?,-12.9%[10 µM],12.6µM*,-9.9%
Cc1cc2c(N=O)c(NO)ccc2[nH]1,15.8µM*,?,-65.3%[10 µM],?,?
Cc1ccc(C)c(CSCC(=O)NCc2cccs2)c1,-3.4%,7.0%,3.55µM*,-36.9%,.
O=C(O)C1CC=CCC1C(=O)N1CCN(c2nc(-c3ccccc3)c3ccccc3n2)CC1 (configuration not stated),0.8%,?,-22.5%,-8.7%[46.1 µM],10.4%
CN(c1cccc(Cl)c1)S(=O)(=O)c1cccc(C(=O)Nc2nc3ccccc3[nH]2)c1,2.0%,20µM*,6.9%[1.9 µM],?,?
CCn1cc2nc(SCc3ccc(F)cc3)n(CCc3ccccc3)c(=O)c2n1,-1.5%,.,.,.,.
COc1ccc(Cn2cc(F)c(=O)n(C)c2=O)cc1[N+](=O)[O-],1.0%,13.1%[9.22 µM],9.6%[10 µM],3.1%,.
CCN(C(=O)CCc1nc(-c2ccc(C)cc2)no1)c1cccc(Cl)c1,-3.1%,.,.,.,.
N#Cc1nc(-c2ccc(OCc3ccccc3)cc2)oc1NCc1cccnc1,-4.3%,12.6µM*,-67.5%[0.074 µM],2.1%[46.1 µM],?
CCC(C(=O)Nc1cnccn1)c1ccccc1 (configuration not stated),0.0%,-13.8%,0.9%[10 µM],7.3%[46.1 µM],12.1%
CC(=O)Cc1nsc(NC(=O)c2ccc(-c3cc(Cl)ccc3Cl)o2)n1,0.9%,3.7%,-74.3%,-25.0%,.
COc1ccccc1NC(=S)N(Cc1ccc(C)cc1)Cc1ccccn1,2.0%,25.1µM*,-35.4%,-30.6%,.
Cc1ccc(COc2ccc(C)nc2[N+](=O)[O-])cc1,3.5%,3.9%[9.22 µM],-4.6%[10 µM],2.7%,.
COc1ccc(Br)cc1C(C[N+](=O)[O-])c1c(N)n(C)c(=O)n(C)c1=O (configuration not stated),?,3.98µM*,-78.6%[10 µM],-50.7%,.
Cc1ccc(-c2nn(-c3ccccc3)cc2/C=N/NC(=O)c2ccc(Br)o2)cc1,1.2%,7.08µM*,-41.7%,7.94µM*,?
O=C(c1ccc(F)cc1)C1CCN(CCn2c(=O)[nH]c3ccccc3c2=O)CC1,1.1%,24.5%[9.22 µM],35.1%[10 µM],1.58µM*!,?
Cc1ccc(NC(=O)/C(C#N)=C/c2ccc(C)s2)c(C)c1,3.16µM*,11.6%[9.22 µM],-7.3%,-5.8%[46.1 µM],?
Cc1ccc(NC(=O)c2sc3nc(-c4ccncc4)ccc3c2N)cc1,22.4µM*,.,.,.,.
CC1=NOC(=O)/C1=C/c1ccc(O)cc1,1.9%,-2.3%[9.22 µM],-1.4%[10 µM],-10.3%,-1.4%[46 µM]
O=[N+]([O-])c1ccc(-c2c(O)c3ccccc3c3nc4ccccc4nc23)cc1,1.5%,7.08µM*,-17.8%,5.5%,?
O=C1C2CCC(C2)[C@@H]2CCCCN12 (some centres not stated),-0.1%[96.6 µM],.,-6.2%[96.6 µM],.,.
CCN1C(=O)/C(=C/C=C2/SCCN2C)SC1=S,-1.2%,12.4%,-18.7%,-18.0%[46.1 µM],11.8%
c1ccc(C2OC3c4cccc5cccc(c45)C3N2c2ccccc2)cc1 (configuration not stated),-1.0%,11.2µM*,24.6%[10 µM],2.4%[46.1 µM],?
SMILES,Epigenetic derep,HTT aggregate,HTT ATP protect,NPSR antagonist,LMNA splice mod
CCOC(=O)c1cnc(-n2nc(C)cc2C)nc1NC1CCCC1,?,20.9%[9.22 µM],-20.2%[10 µM],1.26µM*,.
Cc1ccc(OCC(=O)N2CC(C)OC(C)C2)c([N+](=O)[O-])n1 (configuration not stated),-0.3%,2.6%,0.0501µM*,20.3%,?
Cn1c(=O)c2nc(NCc3ccccc3)cnc2n(C)c1=O,2.0%,0.6%[9.22 µM],-11.5%[10 µM],6.5%[46.1 µM],?
CC(=O)CC1OC(=O)C(Br)=C1NCc1ccccc1 (configuration not stated),7.94µM*,?,-141.9%,0.7%[46.1 µM],?
CCN(CC)c1ccc2cc(-c3nc4ccccc4n3C)c(=O)oc2c1,7.08µM*,?,-107.4%,?,-10.1%
Cc1cc(Cl)nc(-n2nc(C)cc2C)n1,0.9%,?,-1.4%[10 µM],0.2%,.
COc1cc([N+](=O)[O-])cc(/C=N/NC(=O)C(C)Nc2cccc(C)c2)c1O (configuration not stated),0.0%,10µM*,24.8%[10 µM],-16.1%[46.1 µM],?
Cc1nc([N+](=O)[O-])c(Br)n1Cc1ccc(Cl)c(Cl)c1,1.1%,8.91µM*,6.9%[10 µM],?,.
COc1ccccc1-[n+]1c(C)cc(/C=C2\Sc3ccccc3N2C)cc1C,7.94µM*,0.891µM*,-80.4%[10 µM],6.31µM*,.
O=C(Nc1cccc(F)c1)c1ccc(-c2ccccc2Cl)o1,-2.3%,6.6%,.,-10.7%,?
Cc1ccc(N=Cc2cc3c(cc2O)OC(N)=C(C#N)C3c2ccccc2)cc1 (configuration not stated),1.0%,10µM*,-16.1%[1.9 µM],?,?
COc1ccccc1C(=O)OCc1cc(=O)n2c(C)csc2n1,0.0%,.,.,.,-15.8%[46 µM]
O=S(=O)(Nc1cccnc1)c1ccccc1,0.1%,4.1%,-25.2%,28.3%,.
COc1ccc(CCNc2c(C)c(C)nc3ncnn23)cc1,0.0%,?,-54.3%[10 µM],3.1%[46.1 µM],5.3%
C=CCOC(=O)C1=C(C)NC(SCC(=O)Nc2nccs2)=C(C#N)C1c1ccc(Cl)cc1 (configuration not stated),-1.2%,13.5%,-25.4%,?,?
CCOC(=O)N1CCN(Cc2ccccn2)CC1,-1.5%,0.4%,3.2%[10 µM],-1.7%[46.1 µM],-1.5%
Cc1oc2ncnc(N3CCCCC3)c2c1C(=O)Nc1cccc(Cl)c1C,1.4%,.,.,.,-2.8%[46 µM]
CC(=O)[C@@H](C)CCO[C@@]1(C)OCC[C@@H]1C,.,.,-5.6%[10 µM],.,.
COc1ccc(-n2cnc3ccccc32)cc1,0.0%,14.1µM*,-10.6%,-6.2%[46.1 µM],3.5%
CN(C)c1ccc(-c2ccc3ncnc(-n4ccnc4)c3c2)cc1,.,.,3.16µM*,.,?
O=C(NC1CCN(Cc2ccccc2)CC1)c1ccc(-n2c(=O)c(=O)[nH]c3ccccc32)cc1,-3.1%,.,.,.,.
CC1=C(C(=O)OCc2ccc3c(c2)OCO3)C(c2ccc(Cl)cc2)NC(=O)N1 (configuration not stated),0.8%,1µM*,-3.0%,5.3%[46.1 µM],?
COC(=O)c1c(NC(=O)c2nc(SCc3ccc(C)cc3)ncc2Cl)sc2c1CCCC2,-0.5%,.,.,.,.
CCC(C)Cn1c(COc2ccc(OC)cc2)nc2ccccc21 (configuration not stated),7.7%,.,.,.,.
Cc1nc2cnc(OCc3ccccc3)nc2n(Cc2ccc(F)cc2)c1=O,.,.,-35.7%,.,.
O=C(NCc1ccccc1F)C(=O)NCC(c1cccs1)S(=O)(=O)c1cccs1 (configuration not stated),-0.2%,.,.,.,?
O=C1ON=C(c2ccc(Cl)cc2)/C1=C/c1ccc(O)cc1,5.4%,14.8%,-26.0%,6.31µM*,?
